Measured values reported in PubChem BioAssay AID777 (Sanford-Burnham Center for Chemical Genomics, 2007).
Screen size: about 96,000 compounds; about 19,000 (20%) were called active. Not all results are given here. Unmarked numbers belong to inactive results.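 How the source made its calls: active means blocking of liver enzyme CYP2C9 beyond about 50% at 5 µM (limit read from the data); inactive means the rest.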

The compounds below were run against Cytochrome P450 2C9 (Homo sapiens) (UniProt P11712) (assay: blockers of cytochrome P450 2C9 activity – biochemical, luminescence, ADME assay, primary screen (AID 777)). Conditions: CYP2C9 Supersomes, luciferin-H conversion, at 5 µM, hits give high values.
Sequence of Cytochrome P450 2C9 (Homo sapiens) (P11712 whole entry, looked up): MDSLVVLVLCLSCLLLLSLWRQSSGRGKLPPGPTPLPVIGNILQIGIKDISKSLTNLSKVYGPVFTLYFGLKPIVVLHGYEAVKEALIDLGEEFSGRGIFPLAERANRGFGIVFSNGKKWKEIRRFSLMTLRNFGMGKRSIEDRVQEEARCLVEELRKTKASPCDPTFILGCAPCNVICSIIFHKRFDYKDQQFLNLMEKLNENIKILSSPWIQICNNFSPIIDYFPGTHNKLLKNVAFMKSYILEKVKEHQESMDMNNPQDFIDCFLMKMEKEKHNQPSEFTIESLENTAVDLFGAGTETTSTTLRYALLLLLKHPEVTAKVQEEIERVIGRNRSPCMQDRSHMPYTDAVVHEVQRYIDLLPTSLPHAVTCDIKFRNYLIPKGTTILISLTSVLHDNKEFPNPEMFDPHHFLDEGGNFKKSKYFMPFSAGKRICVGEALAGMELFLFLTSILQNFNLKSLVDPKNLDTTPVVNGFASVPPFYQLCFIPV

Compound	inhibition
COc1ccc(C)cc1NC(=O)CCS(=O)(=O)c1cccc2nonc12	34.9%
COc1ccc(OC)c(C2N(c3ccccn3)C(=O)C3CCCN32)c1 (stereo not drawn)	10.9%
O=C1C2(c3ccccc3)CN(CCCO)CC1(c1ccccc1)CN(CCCO)C2	7.8%
Cc1c(C(=O)Nc2ccccc2Cl)oc2ccc(S(=O)(=O)N3CCC4(CC3)OCCO4)cc12	31.2%
Cc1ccc(C)n1C(Cc1ccccc1)C(=O)O (stereo not drawn)	28.3%
Cc1ccc(NC(=O)COc2ccc(-n3ccnc3)cc2)cc1Cl	95% (active)
Cc1cc(C(=O)CC#N)c(C)n1CC(F)(F)F	19.4%
Cc1nc(-c2ccc(NC(=O)c3cccs3)cc2)cs1	20.2%
Cc1cc(NC(=O)CCC(=O)N(c2ccccc2)C(C(=O)NC2CCCC2)c2ccncc2)no1 (stereo not drawn)	55.9% (active)
O=C(CSc1ccccc1)Nc1ccc(NC(=O)c2ccco2)cc1	42.7%
COc1ccccc1N1CCN(CCCCOc2ccc(F)cc2)CC1	12%
CCOC(=O)c1c(N)sc(C(C)=O)c1C	25.8%
Cc1ccsc1CNn1cnnc1SCc1ccccc1F	13.9%
CCOC(=O)N1CCN(C(=O)CSc2nnc(-c3c[nH]c4ccccc34)n2CCOC)CC1	14.7%
O=C(CN1CCOCC1)Nc1c(-c2ccccc2)c2cc(Br)ccc2[nH]c1=O	-15.8%
COc1cc(-c2nc(-c3ccncc3)no2)cc(OC)c1OC	76.6% (active)
Cc1sc2c(c1C)c(=O)n(-c1ccccc1)c1nncn21	-2.8%
CC1=C(C(=O)Nc2ccccc2)C(c2ccco2)C(C#N)=C(SCC(N)=O)N1 (stereo not drawn)	5.8%
CSc1nc(C)cc(SC(C(C)=O)C(=O)Nc2ccccc2)n1 (stereo not drawn)	65.3% (active)
CCS(=O)(=O)c1ccc2c(c1)N(S(=O)(=O)c1ccccc1)CC(C(=O)O)O2 (stereo not drawn)	42.8%
CNC(=O)CSc1nnc(CCc2ccccc2)n1-c1ccccc1	-17.6%
NC(=O)CSc1oc(-c2cccs2)nc1S(=O)(=O)c1ccccc1	30.5%
CSC1=N/C(=C\c2ccc3c(c2)OCO3)C(=O)S1	1.7%
CCOc1cccc(-c2nn3c(-c4ccccn4)nnc3s2)c1	23.2%
O=C(OC1CCOC1=O)c1ccc(-c2nc3ccccc3s2)s1 (stereo not drawn)	4.9%
CCc1c(O)nc(SCC(=O)Nc2ccccc2)n(C(C)CC)c1=O (stereo not drawn)	11.7%

Compound	inhibition
CCCOc1ccc(CN(CCO)CCO)cc1C(=O)OC	10.6%
CCC(Oc1ccccc1)C(=O)NCc1cccnc1 (stereo not drawn)	8.8%
CC(C)Cn1cnc2c1c(=O)n(CC(O)c1ccccc1)c(=O)n2CC(C)C (stereo not drawn)	-5.7%
O=C(CSc1ncn[nH]1)Nc1ccnc2ccccc12	35.2%
CCCCCCCC(=O)NC(Nc1ccccc1OC)C(Cl)(Cl)Cl (stereo not drawn)	12.1%
CCCCN=C1N/C(=C\c2ccco2)C(=O)N1c1ccccc1	2.2%
Cc1ccnc(NC(=O)c2ccc(NC(=O)c3ccco3)cc2)c1	-0.6%
C=CCOC(=O)C1=C(C)NC(SCC(=O)OCC)=C(C#N)C1c1ccc(C)cc1 (stereo not drawn)	64.3% (active)
Cc1c(C(=O)NCc2ccccc2)cnn1-c1ccccc1	-4%
CC1CC(C)CN(C/C=C/c2ccccc2[N+](=O)[O-])C1 (stereo not drawn)	9.8%
O=C(O)C1OC(C(=O)O)C2C1C(F)(F)C2(F)F (stereo not drawn)	-22.8%
CCNC(=O)CN(c1ccc(C)cc1)S(=O)(=O)c1ccc(SC)cc1	26.9%
Cn1c(=O)c2cn(-c3cccc4ccccc34)cc2n(C)c1=O	71.3% (active)
CC(=O)NS(=O)(=O)c1ccc(NC(=S)NC(=O)C(C)(C)C)cc1	-22.1%
O=c1oc2cc(O)ccc2cc1-c1ccc(F)cc1	27.8%
COC(=O)c1ccccc1NC(=O)c1cncc(Br)c1	-3.1%
Cc1cccc(NC(=S)N2CCC(c3nc4ccccc4s3)CC2)c1	-16.4%
Cc1cccc(NC(=O)CSc2nnc(CCCCCNC(=O)OC(C)(C)C)o2)c1C	67.6% (active)
O=C1CC(Sc2ncn[nH]2)C(=O)N1c1ccccc1 (stereo not drawn)	-21.9%
O=C(NCc1ccco1)c1cnn2c(C(F)(F)F)cc(-c3ccco3)nc12	17.5%
Cc1cc(C)c(NC(=O)CS(=O)CC(=O)Nc2cccnc2)c(C)c1 (stereo not drawn)	22.7%
Cc1ccc(NC(=O)c2cc(-c3ccc(C)o3)nc3ccccc23)nc1	3.2%
FC(F)Oc1ccccc1C1CC(c2ccc(Br)s2)Nc2ncnn21 (stereo not drawn)	91.4% (active)
Cc1cc2nc(-c3ccc(NC(=O)c4cccnc4)cc3)oc2cc1C	7.6%
CCCSc1nc(NCc2ccco2)c2c3c(sc2n1)COC(C)(CC)C3 (stereo not drawn)	45.6%
COc1ccc(N2CCN(C(c3cc4ccc(C)cc4[nH]c3=O)c3nnnn3C3CCCC3)CC2)cc1 (stereo not drawn)	75.7% (active)

Compound	inhibition
O=C(Nc1ccccc1)O/N=C1\CCCCC1c1ccc([N+](=O)[O-])cc1[N+](=O)[O-] (stereo not drawn)	63.3% (active)
COc1ccc(-c2nc(CS(=O)CC(=O)N3CCc4ccccc4C3)c(C)o2)cc1 (stereo not drawn)	40.4%
Cn1c(NC(=O)c2ccco2)c(-c2ccccc2Cl)c(=O)c2ccccc21	-3.7%
Brc1ccc(/C=N/N2CCN(C3c4ccccc4-c4ccccc43)CC2)s1	25.4%
Cc1onc(-c2ccccc2Cl)c1C(=O)OCC(=O)c1ccccc1	65.8% (active)
Cc1ccc(N(Cc2ccc(C(=O)Nc3ccccc3C(=O)NCc3ccco3)cc2)S(C)(=O)=O)cc1C	72% (active)
O/N=C1\CC2(Cc3nonc31)OCCO2	4%
Cc1ccccc1NC(=O)c1cnn(-c2ccccc2)c1NC(=O)c1ccco1	1.2%
O=C1c2cccnc2C(Nc2ccc(S(=O)(=O)N3CCCCCC3)cc2)N1Cc1ccccc1 (stereo not drawn)	53.4% (active)
N#Cc1nc(Cc2ccccc2)oc1NCCc1ccccc1	39.2%
COc1ccc(S(=O)(=O)N(C)CC(=O)Nc2ccc3c(c2)OCCO3)cc1OC	27.4%
Cn1c(-c2sc3cc(C(F)(F)F)cnc3c2-c2ccccc2)n[nH]c1=S	51.7% (active)
COc1ccc2oc(=O)c(C(=O)N3CCN(c4ccccc4F)CC3)cc2c1	28.7%
CC(Oc1ccc(Cl)cc1Cl)C(=O)/C=C/N(C)C (stereo not drawn)	23%
CCOc1ccc2[nH]c(=O)c(CN(Cc3nnnn3Cc3ccccc3)CC3CCCO3)cc2c1 (stereo not drawn)	13%
CCOc1ccc(NCCC(=O)c2ccc3c(c2)OCO3)cc1	63.8% (active)
CC(C)(CNC(=O)c1cc(=O)[nH]c2ccccc12)N1CCOCC1	8%
Oc1ccccc1/C=N/n1c(-c2cccs2)n[nH]c1=S	0.5%
O=C(Cn1cnc2c(nnn2-c2ccccc2)c1=O)N1CCC(Cc2ccccc2)CC1	-30.4%
Cc1ccc(S(=O)(=O)NCC(=O)N(CC(=O)NC(C)(C)C)Cc2cccs2)cc1	-0.5%
CC(=O)OCc1cc(=O)n(C)c(=O)n1C	-5.9%
O=C(Oc1ccc2c(c1)CCC2)N1CCOCC1	0.4%
CN1C2CCC1/C(=C\c1ccccc1Cl)C(=O)/C2=C\c1ccccc1Cl	-79.2%
COc1cc(/C=N/NC(=O)Nc2ccccc2)ccc1OCCOc1ccccc1C	11.2%
O=C(/C=C/Nc1ccccc1OC(F)(F)F)C(F)(F)F	5.5%
CC1CCCCN1S(=O)(=O)c1ccc(C(=O)Nc2nnc(-c3cccs3)o2)cc1 (stereo not drawn)	7.8%

Compound	inhibition
Cc1ccc2c(C(=O)CN3CCCC3)c(C)[nH]c2c1	49.7%
CS(=O)(=O)N(CC(=O)N1CCN(Cc2ccccc2)CC1)c1ccc2c(c1)OCCO2	-0.9%
Cc1ccc(NC(=O)c2nc[nH]c2C(=O)N2CCCCC2)c(C(=O)c2ccccc2)c1	40.9%
CNC(=O)c1c(NC(NC(=O)c2ccco2)C(=O)c2ccc(Cl)cc2)sc2c1CCCC2 (stereo not drawn)	46.5%
CCN(CC)c1ccc(/C=N/Nc2nc(C)cc(=O)[nH]2)cc1	-21.5%
O=C1c2ccccc2C(O)N1Cc1ccccc1 (stereo not drawn)	-2.8%
Cc1ccc(S(=O)(=O)N2CCC(C(=O)N[C@@H](C)C(=O)NCc3ccccc3)CC2)cc1	-9.2%
CS(=O)(=O)N(CC(=O)N1CCN(c2cccc(Cl)c2)CC1)c1ccccc1	54.7% (active)
CCN(CC)C(=O)CSc1nc2ccccc2n1CC(=O)N1CCN(c2ccccc2OC)CC1	51.4% (active)
Cc1ccc(NC(=S)Nc2ncccc2C)c(C)c1	-26.1%
Cn1c(SCC(=O)N2CCOCC2)nnc1-c1ccc(NC(=O)c2ccccc2F)cc1	13%
CCOC(=O)c1c(C)[nH]c(C(=O)COc2ccc3c(c2)OCO3)c1C	93% (active)
CC(C)c1ccc(OCC(O)Cn2cnc3ccccc32)cc1 (stereo not drawn)	8.1%
C=CCNc1nnc(C)c2ccccc12	-15.2%
COc1nc(NCc2ccc(Cl)cc2)nc(OC)n1	9.7%
COCCN1Cc2cccc(C(=O)Nc3ccccc3OC)c2C1=O	34.5%
Cc1nc2ccccc2cc1O	-22.9%
O=C(CN1CCCCCC1)Nc1ccc(Br)cc1Br	16.5%
CCCN(Cc1cc2cccc(C)c2[nH]c1=O)S(C)(=O)=O	36.4%
CC(C)c1ccc(-c2noc(C3CCCN(S(C)(=O)=O)C3)n2)cc1 (stereo not drawn)	52.2% (active)
CC(C)CCNC(=O)C(C)N(C(=O)Cn1nnc(-c2ccc(F)cc2)n1)C1CCCC1 (stereo not drawn)	77.2% (active)
CCC(Sc1nncn1C)C(=O)Nc1nnc(-c2ccc(Cl)cc2)s1 (stereo not drawn)	32.9%
CCOC(=O)c1cc2ccccc2nc1C	-27.3%
Cn1c(=O)c(C(=O)Nc2ncccn2)c(O)c2ccccc21	-24.6%
CC(C)C(=O)Nc1c(C(=O)c2ccc(F)cc2)oc2ccccc12	-0.2%
